From publication PMC10163288
Only a sample is shown. The hit rate among all sequences tested is not known here.

B1: il2ra_site2_2erj_normal_mot_HHH_b1_08185_000000063_0001_41_55_H_._HHH_b1_04971_af2_0001_0000600015_0000001_0 (protein)
chain: SSSSSDSAEEALELAKEAYEKGDRSEVELILRYLELSLEDANDPRVEEAYELVEELLEELSSSSS
B2: il2ra_site2_3nfp_normal_mot_HHH_b1_01086_000000225_0001_20_36_H_._HHH_b2_03611_0001_0000300035_0000001_0 (protein)
chain: SSSSSEAEEELERLLRELEELLKRDPEEAHRLSARALNLAYEARDFEIFARLADISFALASSSSS
B3: il2ra_site1_3nfp_sap_16_mot_5dea99290cf7e133ebc5b763b21a7a39_0001_000000141_0001_34_49_H_._ems_3hC_617_0002_0001_0000300017_0000001_0_0001 (protein)
chain: NDKIAERLVRQAVEQNSPRILKKILEDLERVLGDPEEARERLRELLELVLGDPEEVERLLELAEE
B4: il2ra_site1_3nfp_sap_8_mot_93ec910cbd4ebb8dd092c1ac1e61ab37_0001_1_af2_000000101_0001_16_31_H_._22fa1065b69cf192845a0250a7ccff51_0001_1_0001_0000400021_0000001_ … (protein)
chain: SSSSDSVEWLQEMIERAFENNDRRQLRVLIKILEKAAEQFGDPEVEKLLEEAERLLEELNSSSSS
B5: il2ra_site1_3nfp_normal_mot_HHH_b2_04366_af2_000000103_0001_1_19_H_._d3e5e791db42274430e6ef9f54efc4f5_0001_af2_0001_0000100007_0000001_0_af2pred_0001_af2pred_sw … (protein)
chain: SAKEISELLREAARKDPEVSELLWEALRLFVKNEEEALRLLEELLKELGDPLVEEVLRLLEELAK
B6: il2ra_site1_1z92_sap_8_mot_a31c9f16200a66e5ad31ddff700483a3_0001_1_000000069_0001_19_32_H_._HHH_b1_03395_0001_0000300021_0000001_0_0001_af2pred_0001_af2pred_1 (protein)
chain: PEELAEEARELLENGNPEEARKVLEKLAKELGTEEAFKLDLERAERFTGNPEVALKALIAALARH
B7: il2ra_site2_2erj_normal_mot_HHH_b1_06697_000000025_0001_41_54_H_._HHH_b2_03722_0001_0000300007_0000001_0_af2pred_0001_1_af2pred_swapped (protein)
chain: SSSSSDKEEVEERVREILEEAEQVRDPREALKILEKADRLASENNNEEALELIHEVLQRLSSSSS
B8: il2ra_site2_3nfp_sap_15_mot_HHH_b1_07089_af2_000000257_0001_1_17_H_._51cc31007119fa75359d0ea3f4aa2c22_0001_1_0001_0000100009_0000001_0_0001 (protein)
chain: SSSSSAAEDSVHVLKRELEELGDRESIEELERLLEEIKEHNDPRLLLELYALLLRLYEESSSSSS
B9: il2ra_site1_1z92_sap_21_mot_35b94aac26684153dbcc4bf06a514b74_0001_1_000000068_0001_35_49_H_._HEEHE_2006_af2_0001_0000400023_0000001_0_0001_af2pred_0001_af2pred (protein)
chain: SSSSDEEEAAEEIVREVVEKLGLSEEDREALERDAEQSLRRGISERSVKQALEKAAKRERSSSSS
B10: il2ra_site1_1z92_sap_11_mot_HHH_b2_00249_af2_000000052_0001_39_52_H_._HHH_b2_00616_af2_0001_0000400013_0000001_1_0001_af2pred_0001_af2pred (protein)
chain: SSSSSEKRKEALELFEEANELFKRGNDEEAQELLRRALELAEEAGNRVLARAIEQALEDAESSSS
B11: il2ra_site2_2erj_sap_22_mot_HHH_b2_08130_000000073_0001_1_17_H_._HHH_b1_02674_0001_0000300003_0000001_0_0001 (protein)
chain: SSSSDVEELLEEIEELLRRGDREEAERLLHEAAELAFERNDFELFTEVVEVAHEIDRLRVSSSSS
B12: il2ra_site2_3nfp_normal_mot_HHH_b1_01086_000000225_0001_20_36_H_._HHH_b1_01202_0001_0000300006_0000001_0_af2pred_0001_af2pred_swapped (protein)
chain: SSSSDHERFALRAALLEIEVAIEAGDEKKVEKLIERLEILIKRLNDEEMEELLRKLKEELSSSSS
B13: il2ra_site2_3nfp_normal_mot_HHH_b1_00660_af2_000000090_0001_40_57_H_._HHH_b1_07775_af2_0001_0000100002_0000001_1 (protein)
chain: SSSSDEELEEEVEKLLEEAKKIEDKFEAFALVLRAREIAERLGDEELKQLVARVALEIYESSSSS
B14: il2ra_site1_3nfp_normal_mot_eb5a5eebac1e5153f932cc6c3f4b2787_0001_af2_000000065_0001_18_33_H_._31bff7180b20e3ed47766ceefd9934be_0001_af2_0001_0000200025_0000001 … (protein)
chain: DEEKELAELIAEAVEKNDPELLEEVVQELLKKLGDPKEASRLFEELLRKAGLSPEEIYLAMELVV
B15: il2ra_site2_2erj_normal_mot_HHH_b1_04373_af2_000000118_0001_18_33_H_._HHH_b1_02368_af2_0001_0000200015_0000001_0 (protein)
chain: SSSSDEELREEVEELLERAREAYEEGDLELVYELAVEAAHFAARNQDEELLELILEVVERLSSSS
B16: il2ra_site1_1z92_normal_mot_HHH_b1_03515_000000289_0001_1_19_H_._HHH_b2_07175_0001_0000100001_0000001_0 (protein)
chain: SSSSDRLERAAEIIVRVAVEANGLSEEQEKELEELARELVERGLDPLEIIKLLDRLAAELSSSSS
B17: il2ra_site2_2erj_sap_28_mot_HHH_b1_06697_000000025_0001_41_54_H_._HHH_b1_07674_0001_0001200015_0000001_1_0001 (protein)
chain: SSSSSDVKEAYEEIAELLARAAHIKDPEEVRKLLEEAERLAEENNDPFARKYVEFARRDFSSSSS
B18: il2ra_site1_1z92_normal_mot_HHH_b2_01902_af2_000000252_0001_25_40_H_._HHH_b1_06549_af2_0001_0000100014_0000001_0_af2pred_dldesign_0_af2pred (protein)
chain: SSSSSPLERAARQYVDAIKEIAGLSDEQYAELLAEAERLAAAGVPVRDIAKALDKRAAELLSSSS

Target: il2ra, P01589
Assay: yeast display titration

Sequence of il2ra, P01589 (P01589 whole entry): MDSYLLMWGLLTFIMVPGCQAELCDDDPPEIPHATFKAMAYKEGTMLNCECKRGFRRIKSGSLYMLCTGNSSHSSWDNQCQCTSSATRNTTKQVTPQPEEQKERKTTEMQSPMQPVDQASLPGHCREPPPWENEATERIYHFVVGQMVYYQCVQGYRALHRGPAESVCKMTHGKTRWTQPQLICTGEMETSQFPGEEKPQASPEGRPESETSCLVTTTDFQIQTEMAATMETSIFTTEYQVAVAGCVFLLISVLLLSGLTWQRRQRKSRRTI

Apparent Kd, inactive:
B1 no binding seen
B2 no binding seen
B3 no binding seen
B4 no binding seen
B5 no binding seen
B6 no binding seen
B7 no binding seen
B8 no binding seen
B9 no binding seen
B10 no binding seen
B11 no binding seen
B12 no binding seen
B13 no binding seen
B14 no binding seen
B15 no binding seen
B16 no binding seen
B17 no binding seen
B18 no binding seen
